PKM2 activator = qHTS Assay for Activators of Human Muscle isoform 2 Pyruvate Kinase. purified PKM2, Kinase-Glo ATP luminescence, activation; response scale: 0% is enzyme alone, no compound. 260,000 compounds, 0.34% hits. Pyruvate kinase PKM (Homo sapiens), P14618. Potency, µM (top dose mostly 57.5 µM), for inactives: at the highest dose activation, actives largely listed as activators; also: potency is read from the fitted curve at half-maximal effect; % is scaled to controls: 0 for no effect and ±100 for the full control effect; nearly all actives have a fitted effect of over 55% in size
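Kinase-Glo luminescence reports ATP generated from ADP (0.1 mM) and PEP (0.5 mM) by purified hPK-M2 after 1 h at room temperature, pH 7.2 imidazole buffer; intermediate enzyme activity allows detecting inhibitors and activators.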
HTT cytoprotect = qHTS Multiplex Assay to Identify Dual Action Probes in a Cell Model of Huntington: Cytoprotection (ATP); PC12 HTT-Q103 induced, cytoprotection, ATP luminescence, 40 h; Potency, µM (titrated, usually from 56.4 µM), without a hit: cytoprotection (ATP increase), most hits filed as activators; 230,000 compounds, 0.14% hits; AID 1471, 2008; also: potency is read from the fitted curve at half-maximal effect; % of control where 0% means no effect; nearly all actives have a fitted effect of over 45% in size
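Stable PC12 Q103-GFP cells in serum-supplemented, phenol red-free DMEM; induction by tebufenozide at 100 nM final; compound dose series; cell viability quantified luminescently from ATP.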
aGal spleen mod = qHTS Assay for Inhibitors and Activators of Human alpha-Galactosidase From Spleen Homogenate; Potency, µM (highest dose often 80 µM), for inactives: at the highest dose activity change, negative = inhibition, usual class: inhibitors; human spleen homogenate, 4MU-alpha-Gal fluorescence, 40 min; AID 2107, 2009; 240,000 compounds, 0.008% hits;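 also: potency is read from the fitted curve at half-maximal effect; 0% = enzyme with vehicle and -100% = no enzyme basal signal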
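Spleen homogenate 1 ug + cpd (titration) + 4-MU-alpha-D-galactopyranoside 1 mM; 37C 40 min; 50 mM citrate/phosphate pH 5.0, 0.01% Tween-20; stop pH 10; fluorescence 365/440; AC50 via Hill.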
GLA inh pH 4.5 = qHTS Assay for Inhibitors of Human alpha-Galactosidase at pH 4.5 | 230,000 tested, under 10 active | activity change, negative = inhibition, % at 105 µM | purified enzyme, 4-MU-alpha-Gal fluorescence, pH 4.5 | AID 1467, 2008 | Alpha-galactosidase A (Homo sapiens), P06280;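 also: 0% = full activity with enzyme and -100% = basal without enzyme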
Target sequence (P06280 whole entry, looked up): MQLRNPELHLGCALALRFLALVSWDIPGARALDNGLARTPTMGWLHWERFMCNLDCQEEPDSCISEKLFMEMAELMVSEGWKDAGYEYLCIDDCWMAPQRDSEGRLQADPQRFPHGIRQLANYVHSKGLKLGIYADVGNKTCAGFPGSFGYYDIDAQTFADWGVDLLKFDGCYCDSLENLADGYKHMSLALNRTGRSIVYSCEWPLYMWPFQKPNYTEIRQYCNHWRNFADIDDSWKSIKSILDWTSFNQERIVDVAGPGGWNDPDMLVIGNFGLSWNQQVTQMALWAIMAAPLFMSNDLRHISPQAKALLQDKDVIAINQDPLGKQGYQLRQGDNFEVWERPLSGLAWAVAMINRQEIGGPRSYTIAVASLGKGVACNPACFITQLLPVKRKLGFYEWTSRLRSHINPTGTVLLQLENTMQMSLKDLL
HttQ103 aggreg = qHTS Multiplex Assay to Identify Dual Action Probes in a Cell Model of Huntington: Aggregate Formation (GFP) | Potency, µM (top dose mostly 46.1 µM), for inactives: at the highest dose activity change, negative = inhibition, actives largely listed as inhibitors | PC12 HttQ103-GFP aggregates, Acumen cytometry, 40 h | 220,000 compounds, 1.1% hits; also: potency is read from the fitted curve at half-maximal effect; % is scaled to controls: 0 for no effect and ±100 for the full control effect; nearly all actives have a fitted effect of over 60% in size
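Quantitative HTS on tebufenozide-induced (100 nM) PC12 cells stably expressing polyQ103 Huntingtin exon 1–GFP. Reduction of bright GFP aggregates, detected by laser scanning cytometry after lysis, identified actives across the titration.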
* marks the source's active call; other numbers are inactive results; ? = inconclusive; . = no result given; [ ] = another dose, or the depositor's remark. A selection: hits, their analogues and other compounds. The true share with any hit is near 1.2%. Calls follow the shape of the dose curve; as a rule, active = well fitted curve in the direction sought with a large enough effect; inconclusive = small, poorly fitted or top-dose-only effect, or another doubt; inactive = no such curve, though single readings can be large; an effect the other way counts as inactive or inconclusive.

SMILES	PKM2 activator	HTT cytoprotect	aGal spleen mod	GLA inh pH 4.5	HttQ103 aggreg
COC(=O)c1cccc(-n2c(CCC(=O)O)ccc2-c2cccs2)c1	18µM*	11%[10 µM]	0%	-5	-14%[9.22 µM]
Nc1nc(SCC(=O)O)[nH]c(=O)c1N	.	-5%[10 µM]	.	.	.
CCc1ccc(S(=O)(=O)/N=C2/C=C(Sc3ncn[nH]3)C(=O)c3ccccc32)cc1	-40%	-80%[10 µM]	-17%	-2	3.5µM*
CC(=O)N1CCC[C@@]2(CCN(C(=O)Nc3cccc(C#N)c3)C2)C1	.	-5%	-4%	.	.
Cc1cc(C(=O)CSCCCn2c(=O)[nH]c3ccccc32)c(C)n1C	14%	-2%[10 µM]	-8%	4	27%
CCn1c(C)cc(/C=C2/NC(=O)N(Cc3ccccc3F)C2=O)c1C	7%	.	-10%	1	7%
CN(C)Cc1ccccc1-c1cncnc1NC1CC1	.	20%	-10%	-11	.
COc1ccc(-c2nn(-c3ccccc3)cc2/C=N/NC(=O)c2ccc3c(c2)OCO3)cc1	3%	9%	-9%	-5	?
Cc1c(Cn2ccnc2)c2ccccc2n1CCC(=O)O	.	?	.	.	7%
CCN(CC)c1ccc(-n2c(C)c(C(C)=O)c(C(C)=O)c2C)cc1	-2%	-8%[0.074 µM]	2%	5	22µM*
CCCCCc1cc(O)c2c(C)cc(=O)oc2c1	10%	-9%[10 µM]	3%	9	25µM*
COc1cc(C(=O)O/N=C2\C=CC(=O)C(C)=C2)cc(OC)c1OC	3%	-113%	-7%	3	11µM*
C[C@H](NC(=O)CNC(=O)[C@@H](NC(=O)[C@H](Cc1ccccc1)NC(=O)CNC(=O)CNC(=O)[C@@H](N)Cc1ccccc1)[C@@H](C)O)C(=O)N[C@@H](CCCN=C(N)N)C(=O)N[C@@H](CCCCN)C(=O)N[C@@H](CO)C(=O)N[C@@H](C)C(=O)N[C@@H](CCCN=C(N)N)C(=O)N[C@H](CN)CCCCN	.	-20%	3%	.	.
Clc1ccccc1Cn1nnc2c(N3CCCC3)ncnc21	16µM*	-14%	-7%	1	-12%
COC(=O)c1c(N2C(=O)CC(Sc3ccccc3C(=O)O)C2=O)sc2c1CCCC2 (configuration not stated)	7.9µM*	.	5%	-3	6%
CCOC(=O)C1=C(c2cccc(Oc3ccccc3)c2)NC(=S)NC1C (configuration not stated)	-14%	-9%	-5%	-14	11µM*
Cc1ccc(N(C(C)C(=O)N2CCN(Cc3ccccc3)CC2)S(C)(=O)=O)cc1 (configuration not stated)	2%	.	.	.	.
Cc1noc(C)c1COC(=O)Cc1ccc(Cl)c(Cl)c1	-7%	-16%[0.074 µM]	-7%	1	0.79µM*
COC1C(O)COC1/C=C/c1ccccc1 (configuration not stated)	.	?	11%[17.5 µM]	.	.
O=C(Sc1cccc2cccnc12)c1ccc(F)cc1	3%	19%[10 µM]	-7%	6	10µM*
CCOc1cc2[nH]c(=S)n(CCCN3CCOCC3)c(=O)c2cc1OCC	-14%	-20%[0.074 µM]	1%	1	-18%
Cn1c(=O)c2c(ncn2C[C@@H](O)CO)n(C)c1=O	.	?	-28%[29.1 µM]	-3	29%[20.6 µM]
Cc1cccc(/C(N)=N/OC(=O)Cc2cccc3ccccc23)c1	0%	-35%	5%	-6	-20%
COc1cccc(CNC(=O)c2cc3c(C)nc4ccccc4c3o2)c1	4%	-67%	4%	-13	10µM*
CC(=O)NC(=O)COC(=O)c1ccc2ncsc2c1	1%	-7%	-7%	2	19%
SMILES	PKM2 activator	HTT cytoprotect	aGal spleen mod	GLA inh pH 4.5	HttQ103 aggreg
Cc1nc(-c2ccc(S(=O)(=O)Nc3cccc(Cl)c3)cc2)co1	7.9µM*	.	.	.	.
O=C(CN1C(=O)C2CCCCC2C1=O)Nc1nc(-c2ccccn2)cs1 (configuration not stated)	4%	13%	-1%	9	11µM*
CCOc1cc(/C=C2/SC(=O)N(CC(=O)N3CCc4ccccc4C3)C2=O)ccc1OCC(=O)O	?	-11%	-6%	3	0%
O=C(CNC(=O)c1ccc(S(=O)(=O)N2CCCC2)cc1)N/N=C/c1c(Cl)cccc1Cl	-12%	-14%[10 µM]	2%	-4	11µM*
CCN(CC(=O)NCc1ccc(F)cc1)C(=O)/C=C/c1ccco1	13µM*	-66%	-3%	2	-10%
CN(C)c1ncnc2c1ncn2C1OC(CO)C(O)C1O (configuration not stated)	-4%	-103%	-4%	-8	4.5µM*
O=C1CC(N2CCN(Cc3ccccc3)CC2)C(=O)N1 (configuration not stated)	-1%	-10%	2%	4	-6%
CS(=O)(=O)c1cccc(C(=O)NCc2ccccc2)c1	6%	-18%[10 µM]	-13%	-1	-1%
COc1cccc(NS(=O)(=O)c2cc3c(cc2C)NC(=O)CO3)c1	1.8µM*	.	.	.	.
N#CCCn1c(=O)c(-c2ccc(Cl)cc2)nc2cnc(Oc3cccc(Cl)c3)nc21	.	-30%	2%	.	.
CCOC(=O)CNS(=O)(=O)c1ccc(F)cc1Br	.	.	-2%	.	.
O=C(CSc1nnc(Cn2nnc3ccccc32)o1)N(Cc1ccc(F)cc1)c1ccccc1	2%	28%[10 µM]	-9%	-18	13µM*
O=C(c1cc(-c2ccccn2)nc2ccc(Br)cc12)N1CCN(S(=O)(=O)c2ccccc2)CC1	25µM*	-10%	2%	4	-24%
COc1ccc(C(=O)N2CCC3(CC2)CN(C(=O)NC(C)C)C3)cc1	.	?	3%	.	.
CCOC(=O)c1ccc(-n2c(O)c(/C=N/NC(=O)C3COc4ccccc4O3)c3ccccc3c2=O)cc1 (configuration not stated)	6%	7%[1.9 µM]	-6%	-10	18µM*
COc1ccc(OC2C(O)COC2/C=C/C#Cc2ccccc2)cc1 (configuration not stated)	.	?	-1%[17.5 µM]	.	.
CCc1nnc(NC(=O)c2ccc(S(=O)(=O)N(CC(C)C)CC(C)C)cc2)o1	5%	-19%[10 µM]	0%	3	12%
CCOC(=O)c1sc2nccc(N(C)C)c2c1N=CN(C)C	-3%	-13%	17%	1	?
CC(=O)c1cccc(NC(=O)COc2cc3oc(=O)c(CC(C)O)c(C)c3cc2Cl)c1 (configuration not stated)	-3%	14%[10 µM]	4%	-4	3.5µM*
CC[n+]1c(/C=C/N(C)c2ccccc2)oc2ccc(Cl)cc21	1%	-7%[10 µM]	6%	1	5%
CCS(=O)(=O)Nc1ccc(C2=NN(C(=O)c3ccco3)C(c3ccc(C)cc3)C2)cc1 (configuration not stated)	7.9µM*	-86%	5%	-13	?
Cc1ccccc1CCN(C(=O)CN1C(=O)c2ccccc2S1(=O)=O)C(C(=O)NCC1CCCO1)c1ccncc1 (configuration not stated)	2%	22%[10 µM]	6%	3	16µM*
O=C(NCCCN1CCOCC1)c1ccc(Br)cc1	-12%	-12%	7%	-1	-6%
CC1CCN(CC(=O)N2c3ccccc3Sc3cc4ccccc4cc32)CC1	.	10%[10 µM]	.	.	.
Cc1ccc(NC(=O)c2ccccc2NS(=O)(=O)c2ccc(F)cc2)cc1S(=O)(=O)N1CCCCC1	1%	-37%[10 µM]	2%	-11	2.5µM*
N[C@H](C(=O)O)[C@H](OCc1ccccc1)C(=O)O	.	-18%	0%	8	.
